# From PubChem BioAssay (NCATS)
# Inconclusive results are not listed. Activity calls are given as the source filed them. Calls follow the shape of the dose curve; as a rule, active = well fitted inhibition curve with a large enough effect; inconclusive = small, poorly fitted or top-dose-only effect; inactive = flat fitted curve, though single readings scatter.
# Target: Phospholipid hydroperoxide glutathione peroxidase GPX4 (Homo sapiens) (UniProt P36969)
# Assay: Primary qHTS Assay for Inhibitors of Recombinant Selenoprotein Glutathione Peroxidase 4 (GPX4) (AID 1845192); also: nearly all actives have a fitted effect of over 65% in size
# Conditions: recombinant GPX4, GR-coupled NADPH fluorescence, 15 min; series mostly up to 50 µM; activity change, negative = inhibition: at the top concentration
# Method in brief: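 GR-coupled readout: 100 nM GR, 1 mM GSH, 0.5 mM NADPH; NADPH fluorescence (ex 340/em 450 nm) read at t=0 and after 15 min RT. GPX4 200 nM, preincubated 30 min with compound; substrate 0.5 mM CHP.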
# % is scaled to controls: 0 for no effect and ±100 for the full control effect.
# Phospholipid hydroperoxide glutathione peroxidase GPX4 (Homo sapiens), sequence (P36969 whole entry, looked up): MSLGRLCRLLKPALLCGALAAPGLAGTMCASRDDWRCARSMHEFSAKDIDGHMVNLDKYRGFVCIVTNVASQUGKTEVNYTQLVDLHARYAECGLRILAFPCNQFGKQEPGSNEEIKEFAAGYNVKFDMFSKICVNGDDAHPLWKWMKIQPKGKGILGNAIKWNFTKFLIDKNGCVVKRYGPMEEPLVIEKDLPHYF
Structure (SMILES),outcome,"activity change, negative = inhibition",Potency
N#C/C(=C\c1ccc(O)c(O)c1)C(=O)c1ccc(O)c(O)c1,inactive,–,–
Nc1nc2ccc(Cl)cc2n2c(-c3ccccc3)nnc12,–,-4.77% (inactive),–
O=C1NC(=O)c2c1c(-c1ccccc1)cc1[nH]c3ccc(O)cc3c21,–,-25.9% (inactive),–
CN(C)CCC(c1ccc(Cl)cc1)c1ccccn1 (stereo not drawn),–,-6.14% (inactive),–
Cc1ccc(S(=O)(=O)/C=C/C#N)cc1,–,0.708% (inactive),–
CCCCC#Cc1nc(NC)c2ncn([C@@H]3O[C@H](CO)[C@@H](O)[C@H]3O)c2n1,inactive,–,–
CCCN(CC1CC1)c1nc(C)nc(Nc2c(Cl)cc(Cl)cc2Cl)c1Cl,–,-15.1% (inactive),–
C[N+](C)(C)CCOP(=O)(O)OP(=O)([O-])OC[C@H]1O[C@@H](n2ccc(N)nc2=O)[C@H](O)[C@@H]1O,–,1.95% (inactive),–
COc1cc2c(CCNC(C)=O)c[nH]c2cc1Cl,–,-15.6% (inactive),–
OC[C@H]1O[C@@H](n2cnc3c(NC4CCCCC4)ncnc32)[C@H](O)[C@@H]1O,–,-3.8% (inactive),–
CC(=O)N[C@H](C(=O)O)C(C)(C)SN=O,inactive,–,–
Cn1cc(C2=C(c3ccc(Cl)cc3Cl)C(=O)NC2=O)c2ccccc21,–,0.534% (inactive),–
Cn1c(=O)c2[nH]c(-c3ccccc3)nc2n(C)c1=O,inactive,–,–
COc1cccc(OC)c1OCCNCC1COc2ccccc2O1 (stereo not drawn),–,-16.3% (inactive),–
CO[C@H]1O[C@@H]2O[C@]3(C)CC[C@@H]4[C@@H](C)CC[C@H]([C@H]1C)[C@]24OO3,inactive,–,–
N#C/C(=C\c1ccc(-c2cc(Cl)ccc2Cl)o1)C(=O)Nc1cccc2ncccc12,inactive,–,–
Cn1c(=O)c(-c2c(Cl)cccc2Cl)cc2cnc(Nc3ccc(N4CCOCC4)cc3)nc21,–,-19.8% (inactive),–
CCC(CO)Nc1nc(NCc2ccccc2)c2ncn(C(C)C)c2n1 (stereo not drawn),–,-3.97% (inactive),–
S=C(S)OC1CC2CC1C1CCCC21 (stereo not drawn),–,-15.6% (inactive),–

Structure (SMILES),outcome,"activity change, negative = inhibition",Potency
O=C(O)CC1CCCc2ccccc2C1O (stereo not drawn),–,-0.377% (inactive),–
O=[N+]([O-])c1ccc2c(c1)S(=O)(=O)C=C2,–,-7.16% (inactive),–
C#C[C@]1(O)CC[C@H]2[C@@H]3CCC4=Cc5oncc5CC4(C)[C@H]3CCC21C (stereo partly drawn),–,-0.481% (inactive),–
Nc1nc(Cl)nc2c1ncn2[C@@H]1O[C@H](CO)[C@@H](O)[C@H]1O,inactive,–,–
CN1CCc2ccccc2Cc2[nH]c3ccccc3c2CC1,inactive,–,–
COc1ccc(/C=C/c2nc(NCCCN(C)C)c3ccccc3n2)cc1,inactive,–,–
S=c1[nH]c(-c2ccccc2)cn1-c1ccccc1,inactive,–,–
c1cnc2c(c1)ccc1cccnc12,–,-6.94% (inactive),–
CC(C)(NS(=O)(=O)c1ccc(Oc2ccc(F)cc2)cc1)C(=O)NO,inactive,–,–
O=S(=O)(c1cccc2c(I)cccc12)N1CCCNCC1,–,–,inactive
O=C(O)c1cc([N+](=O)[O-])ccc1NCCCc1ccccc1,–,1.59% (inactive),–
CC[C@H]1OC(=O)[C@H](C)[C@@H](O[C@H]2C[C@@](C)(OC)[C@@H](O)[C@H](C)O2)[C@H](C)[C@@H](O[C@@H]2O[C@H](C)C[C@H](NC)[C@H]2O)[C@](C)(O)C[C@@H](C)CN(C)[C@H](C)[C@@H](O)[C@]1(C)O,inactive,–,–
NC(CCCP(=O)(O)O)C(=O)O (stereo not drawn),–,-10.4% (inactive),–
NC[C@@H]1O[C@H](C23CC4CC(CC(C4)C2)C3)Cc2c1ccc(O)c2O,inactive,–,–
O=c1[nH]c2cc([N+](=O)[O-])c([N+](=O)[O-])cc2[nH]c1=O,–,-24.6% (inactive),–
CC(C)Cc1ccc([C@H](C)C(=O)O)cc1,–,-17.3% (inactive),–
CCCCCCCC/C=C\CCCCCCCC(=O)NCCO,inactive,–,–
CC[C@H]1OC(=O)[C@H](C)C(O[C@H]2C[C@@](C)(OC)[C@@H](O)[C@H](C)O2)[C@H](C)[C@@H](OC2O[C@H](C)C[C@H](N(C)C)[C@H]2O)[C@](C)(O)C[C@@H](C)CN(C)[C@H](C)[C@@H](O)[C@]1(C)O (stereo partly drawn),–,-1.96% (inactive),–
CN[C@H](CC(C)C)C(=O)N[C@H]1C(=O)N[C@@H](CC(N)=O)C(=O)N[C@H]2C(=O)N[C@H]3C(=O)N[C@H](C(=O)N[C@H](C(=O)O)c4cc(O)cc(O)c4-c4cc3ccc4O)[C@H](O)c3ccc(c(Cl)c3)Oc3cc2cc(c3O[C@@H]2O[C@H](CO)[C@@H](O)[C@H](O)[C@H]2O[C@H]2C[C@](C)(N)[C@H](O)[C@H](C)O2)Oc2ccc(cc2Cl)[C@H]1O,–,–,inactive
